This note sets out measurements from publication PMC4336329 (PLoS ONE, 2015).

Out of some 310,000 compounds screened, about 2,200 (0.71%) showed an effect of 50% or more. The effect is printed as a negative number. This excerpt belongs to a sample that is enriched for strong results.

Sequence of human ether-à-go-go-related gene (hERG) potassium channel (Q12809 whole entry, looked up): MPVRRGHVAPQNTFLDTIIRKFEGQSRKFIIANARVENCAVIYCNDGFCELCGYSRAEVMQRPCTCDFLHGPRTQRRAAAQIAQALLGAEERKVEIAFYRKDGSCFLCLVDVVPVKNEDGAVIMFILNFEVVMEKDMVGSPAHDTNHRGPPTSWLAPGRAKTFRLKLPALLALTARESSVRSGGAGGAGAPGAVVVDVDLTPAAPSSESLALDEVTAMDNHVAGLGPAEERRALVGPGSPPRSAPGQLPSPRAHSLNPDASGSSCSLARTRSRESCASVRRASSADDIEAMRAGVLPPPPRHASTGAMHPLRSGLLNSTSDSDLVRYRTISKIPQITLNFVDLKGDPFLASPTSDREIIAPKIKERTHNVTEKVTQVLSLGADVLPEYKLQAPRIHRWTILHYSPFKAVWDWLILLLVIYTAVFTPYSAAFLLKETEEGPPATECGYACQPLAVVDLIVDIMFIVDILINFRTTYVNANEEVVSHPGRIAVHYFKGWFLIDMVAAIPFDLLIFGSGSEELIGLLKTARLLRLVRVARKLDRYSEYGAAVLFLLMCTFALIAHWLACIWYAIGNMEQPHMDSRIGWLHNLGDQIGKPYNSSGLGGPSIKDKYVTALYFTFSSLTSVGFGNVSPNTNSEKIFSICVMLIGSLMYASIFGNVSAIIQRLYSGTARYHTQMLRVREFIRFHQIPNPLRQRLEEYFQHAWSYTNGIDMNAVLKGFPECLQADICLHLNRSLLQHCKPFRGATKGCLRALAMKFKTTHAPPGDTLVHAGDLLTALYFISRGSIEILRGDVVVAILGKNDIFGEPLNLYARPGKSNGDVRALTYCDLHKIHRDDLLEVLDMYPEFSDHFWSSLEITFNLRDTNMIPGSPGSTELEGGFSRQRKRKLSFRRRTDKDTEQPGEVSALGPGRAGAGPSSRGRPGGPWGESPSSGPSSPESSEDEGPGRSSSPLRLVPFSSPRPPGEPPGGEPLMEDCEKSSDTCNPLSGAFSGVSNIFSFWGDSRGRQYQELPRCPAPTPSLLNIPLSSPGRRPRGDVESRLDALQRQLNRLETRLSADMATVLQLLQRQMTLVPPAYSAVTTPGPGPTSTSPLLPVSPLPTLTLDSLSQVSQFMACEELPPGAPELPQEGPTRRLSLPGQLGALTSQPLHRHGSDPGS

The assay has as its target human ether-à-go-go-related gene (hERG) potassium channel (human, UniProt Q12809). In words: primary screen, population patch clamp on CHO cells stably expressing hERG; higher = less effect of the substance.
In the case of `Cc1ccc(NC(=O)CN2C(=O)CCSc3ccc(S(=O)(=O)N4CCCC4)cc32)cc1`, the “hERG current change (%, negative = inhibition) at 1uM” value is recorded as 19%. With `CCOc1ccccc1OCCN1CCC(Cc2ccccc2)CC1.O=C(O)C(=O)O`, the “hERG current change (%, negative = inhibition) at 1uM” value is -53.7%. Turning to `Cc1ccccc1OCCC(=O)Nc1ccccc1C(=O)N1CCCCC1`, the “hERG current change (%, negative = inhibition) at 1uM” value stood at 10.9%. The figure for `Cn1c(SCC(=O)Nc2ccccc2)nnc1-c1ccc(NC(=O)CCc2ccccc2)cc1` is 6.68%; for `CC(OC(=O)C(C)Oc1ccccc1)C(=O)Nc1ccc(S(=O)(=O)N2CCCCC2)cc1` (stereo not shown) it is 12.9%; for `CCC12CCCN3CCc4c(n(c5ccccc45)C(O)(C(=O)OC)C1)C32` (stereo not shown) it is -2.18%. With `COc1cc(OC)cc(C(=O)N2CCN(C3CCCCC3)CC2)c1.O=C(O)C(=O)O`, the “hERG current change (%, negative = inhibition) at 1uM” value is reported as -2.01%. Regarding `O=C(NC1CCN(Cc2ccc(Cl)cc2Cl)CC1)c1ccccc1`, the “hERG current change (%, negative = inhibition) at 1uM” value came out at -6.37%.

For `C=CCn1c(SCC(=O)NCc2ccc3c(c2)OCO3)nnc1-c1cccnc1`, the “hERG current change (%, negative = inhibition) at 1uM” value came out at 8.01%. For the molecule `CCc1nn(CC(=O)NCCCN2CCN(C)CC2)c(=O)c2cc3sccc3n12`, the “hERG current change (%, negative = inhibition) at 1uM” value was 5.53%.

Consider `CCC(C)(C)n1nnnc1CN1CCC(c2nc3ccc(C)cc3[nH]2)CC1`, for which the “hERG current change (%, negative = inhibition) at 1uM” value is -25.7%. Regarding `O=C(CN1CCN(C(=O)C2CCC2)CC1)Nc1ccc(F)cc1`, the “hERG current change (%, negative = inhibition) at 1uM” value is -27.3%. On to `COc1cc(NS(=O)(=O)c2ccc(NC(=O)/C=C/C(=O)O)cc2)nc(OC)n1`, for which the “hERG current change (%, negative = inhibition) at 1uM” value was 5.24%. Turning to `O=C1N=C(N2CCOCC2)S/C1=C/c1ccc(-c2ccc(F)cc2)o1`, the “hERG current change (%, negative = inhibition) at 1uM” value was found to be 9.65%.

In the case of `COc1ccc(CNC(=O)CN2CCC(C(=O)c3ccc(OC)cc3)CC2)cc1`, the “hERG current change (%, negative = inhibition) at 1uM” value amounted to -15.3%.

For the molecule `COc1ccc(C(=O)N2CCN(CCc3ccccn3)CC2)cc1.Cl`, the “hERG current change (%, negative = inhibition) at 1uM” value is recorded as -66.6%. As to `COc1ccc(CN2CCC(c3nc4ccc(Cl)cc4[nH]3)CC2)cc1`, the “hERG current change (%, negative = inhibition) at 1uM” value is given as -84%.

Consider `CCOc1ccc(CN2CCN(CCCc3ccccc3)C(CCO)C2)cc1` (stereo not shown), for which the “hERG current change (%, negative = inhibition) at 1uM” value is -75.8%. Under `COc1ccc(C=C2c3ccccc3C(=O)c3ccccc32)c(OC)c1` stands 7.49%; under `CCn1c(SCC(=O)Nc2nc(C)c(C)s2)nnc1-c1ccco1`, -11.2%. `CCOC(=O)COc1c(-c2ccc(OC)cc2)oc2ccccc2c1=O`: the “hERG current change (%, negative = inhibition) at 1uM” value is on record as 9.81%. For `Cc1c(Cl)c(C(=O)Nc2nc3ccccc3n2CCN2CCCCC2)nn1C`, the “hERG current change (%, negative = inhibition) at 1uM” value is reported as -61.5%. The figure for `O=C(NCCCO)c1ccc2[nH]c3ccccc3c2c1` is 13.4%; for `COc1ccc2c(c1)Sc1ccccc1N2CCN(C)C.O=C(O)C(=O)O` it is 2.44%. Under `CCc1ccccc1NC(=O)Nc1c(C)n(C)n(-c2ccccc2)c1=O` stands -14.2%; under `CCN(CC)C(=O)CSc1nnc(-c2ccccn2)n1-c1ccc(C)c(C)c1`, -4.22%; under `O=[N+]([O-])c1ccc(C[n+]2c(-c3ccccc3)cc(-c3ccccc3)cc2-c2ccccc2)cc1.[O-][Cl+3]([O-])([O-])[O-]`, 7.61%. On to `CCOc1ccc(-c2c(C)n(-c3ccc(OCC)cc3)c3[n+]2CCCCC3)cc1.[O-][Cl+3]([O-])([O-])[O-]`, for which the “hERG current change (%, negative = inhibition) at 1uM” value was -50.8%. On to `CCOc1ccc2nc(N3CCC(C(=O)N4CCN(c5ncccn5)CC4)CC3)sc2c1`, for which the “hERG current change (%, negative = inhibition) at 1uM” value is 4.83%. In the case of `COc1ccc(N=C2SC(C(=O)O)CC(=O)N2Cc2ccc(OC)c(OC)c2)cc1` (stereo not shown), the “hERG current change (%, negative = inhibition) at 1uM” value came to 10.8%. Under `COC(=O)C1=COC(OC2OC(CO)C(O)C(O)C2O)C2C1C=CC2(O)CO` (stereo not shown) stands 5.93%. Regarding `O=C(NCCN1CCOCC1)c1ccc(N2CCCC2)c([N+](=O)[O-])c1`, the “hERG current change (%, negative = inhibition) at 1uM” value was -2.75%. As to `CNc1nc(C)nc(-n2nc(C)cc2C)n1`, the “hERG current change (%, negative = inhibition) at 1uM” value was 9.5%. Under `O=C(O)c1ccc(S(=O)(=O)NCc2ccc3c(c2)OCO3)cc1` stands 11.3%. On to `S=C(Nc1ccc(Cl)cc1Cl)N1CCN(c2ccccn2)CC1`, for which the “hERG current change (%, negative = inhibition) at 1uM” value came out at 12.7%. The figure for `Cc1cc(C)c(CN2CCC(CO)(CCOc3ccccc3)CC2)cc1C` is -0.659%. For the molecule `Cc1ccc(NC(=O)COC(=O)CN2C(=O)COc3ccccc32)cc1`, the “hERG current change (%, negative = inhibition) at 1uM” value was determined as 13.2%. As for `Cc1ccccc1NC(=O)CSc1ccc2nnc(-c3ccccn3)n2n1`, the “hERG current change (%, negative = inhibition) at 1uM” value came out at 7.85%. In the case of `COc1ccc(C(=O)CSc2nnc(-c3cc4ccccc4cc3O)n2Cc2ccco2)cc1`, the “hERG current change (%, negative = inhibition) at 1uM” value is -16.2%.

As for `CC[n+]1c(/C=C/C=C/N(C(C)=O)c2ccccc2)sc2cc(OC)ccc21.[I-]`, the “hERG current change (%, negative = inhibition) at 1uM” value is recorded as 7.77%. As to `CC(=O)N/C(=N/c1nc(C)cc(C)n1)Nc1ccc(C)cc1C`, the “hERG current change (%, negative = inhibition) at 1uM” value is reported as 4.11%. `Cc1c(CCOC(=O)CC23CC4CC(CC(C4)C2)C3)sc[n+]1CC(=O)c1ccccc1.[Br-]`: the “hERG current change (%, negative = inhibition) at 1uM” value is -6.04%. For `O=C(CCC1CCN(C(=O)c2ccco2)CC1)NCc1ccc(F)cc1`, the “hERG current change (%, negative = inhibition) at 1uM” value is listed as -62%. As for `CC1(C)Cc2c(cnn2-c2ccccc2)C(NC(=O)c2ccc[n+]([O-])c2)C1` (stereo not shown), the “hERG current change (%, negative = inhibition) at 1uM” value was 8.68%. For the molecule `Cc1ccc(NS(=O)(=O)c2cccs2)cc1S(=O)(=O)N1CCCCCC1`, the “hERG current change (%, negative = inhibition) at 1uM” value is given as 16.5%. For `CCCCNC(=O)C1CCCN(S(=O)(=O)c2ccc(S(=O)(=O)NCC(C)C)cc2)C1` (stereo not shown), the “hERG current change (%, negative = inhibition) at 1uM” value was -3.36%. The figure for `CC(C)[C@H](NS(=O)(=O)c1ccccc1)C(=O)OCn1nnc2ccccc2c1=O` is 4.31%; for `COc1ccc(NC(=O)CN2CCN(S(=O)(=O)N3CCCCCC3)CC2)cc1` it is -60.8%; for `COc1cccc(CN(C(=O)CN2C(=O)c3ccccc3S2(=O)=O)C(C(=O)NCC2CCCO2)c2ccco2)c1` (stereo not shown) it is -50.1%. For `Cc1ccc(OCC(=O)NC2CCS(=O)(=O)C2)cc1` (stereo not shown), the “hERG current change (%, negative = inhibition) at 1uM” value is listed as 4.41%. Under `CN1CCN(C(=O)/C(=C\c2ccc3c(c2)OCO3)NC(=O)c2cccs2)CC1` stands -75.6%. The figure for `COc1ccc(C2CCCN2C(=S)Nc2cccc(Cl)c2C)cc1OC` (stereo not shown) is 2.08%. Turning to `CCOC(=O)C1CCN(C/C=C/c2ccccc2)CC1`, the “hERG current change (%, negative = inhibition) at 1uM” value is 4.64%.

As to `Cc1ccc(NC(=O)CCN2CCN(C/C=C/c3ccccc3)CC2)cc1.Cl`, the “hERG current change (%, negative = inhibition) at 1uM” value is listed as -86.3%. In the case of `CCOC(=O)c1cnc2c(C(=O)OC)cccc2c1NCCN1CCOCC1`, the “hERG current change (%, negative = inhibition) at 1uM” value is -47.1%. Under `CCCc1[nH]n(-c2ccc([N+](=O)[O-])cc2)c(=O)c1C=NCCN1CCNCC1` stands -9.24%; under `Cc1noc(C)c1COC(=O)c1cccc(S(=O)(=O)N2c3ccccc3CC2C)c1` (stereo not shown), 10.5%. In the case of `Clc1ccc(SCCCN2CCCCC2)cc1.O=C(O)C(=O)O`, the “hERG current change (%, negative = inhibition) at 1uM” value is reported as -24.5%. With `CCOc1ccc(CN2CCN(C(=O)c3ccccc3)CC2)cc1`, the “hERG current change (%, negative = inhibition) at 1uM” value turned out to be -1.03%. With `Cc1nn(-c2ccccc2)c(Cl)c1/C=N/O`, the “hERG current change (%, negative = inhibition) at 1uM” value is given as 4.67%. As for `CCC(C)(C)n1nnnc1C(c1cc2ccc(OC)cc2[nH]c1=O)N1CCc2ccccc21` (stereo not shown), the “hERG current change (%, negative = inhibition) at 1uM” value was 6.76%. Take `OCC1(CCc2ccccc2)CCN(Cc2cccn2-c2cccnc2)CC1`: the “hERG current change (%, negative = inhibition) at 1uM” value was found to be -23.3%.

With `N=c1c(C(=O)NCc2ccc3c(c2)OCO3)cc2c(=O)n3ccccc3nc2n1Cc1cccnc1`, the “hERG current change (%, negative = inhibition) at 1uM” value is on record as -51.5%. For the molecule `O=C(COc1ccc(Cl)cc1)NCc1nnc(SCC(=O)Nc2ccccc2)o1`, the “hERG current change (%, negative = inhibition) at 1uM” value was 1.01%. The figure for `Cc1ccc(C(=O)OCC(=O)Nc2ccc(S(N)(=O)=O)cc2)c(O)c1` is 7.79%; for `OCCC1CN(Cc2cccc3nccnc23)CCN1Cc1ccc(F)cc1` (stereo not shown) it is -7.96%; for `O=C(c1ccc2c(c1)OCO2)C1CCCN(Cc2cc(F)ccc2-n2cccn2)C1` (stereo not shown) it is -78.2%. Under `CCN1CCN(c2cc(C)c3cc(NC(=S)NCCCOC)ccc3n2)CC1` stands 12.1%; under `COc1ccc(N2CCN(C(=O)CN3C(=O)C4CC=CCC4C3=O)CC2)cc1` (stereo not shown), 15.7%; under `Cc1c(O)ccc2c(CN3CCN(C/C=C/c4ccccc4)CC3)cc(=O)oc12`, -36.2%. As for `Cc1cc(C)n(CC(=O)c2ccc(Br)cc2)c(=O)c1C#N`, the “hERG current change (%, negative = inhibition) at 1uM” value is given as -2.8%. The figure for `Cn1c(Cn2nnc3ccccc32)nnc1SCC(=O)Nc1nccs1` is 10.6%.

Take `CCOc1ccc2nc(N3CCC(C(=O)N4CCN(c5ccccn5)CC4)CC3)sc2c1`: the “hERG current change (%, negative = inhibition) at 1uM” value is recorded as -17.4%. For the molecule `CCCCn1c(N)c(N(CCOC)C(=O)CN2CC=C(c3ccccc3)CC2)c(=O)[nH]c1=O`, the “hERG current change (%, negative = inhibition) at 1uM” value is recorded as 10.3%. For the molecule `COc1ccc(CN2CCCN(S(=O)(=O)c3ccc(Br)cc3)CC2)cc1`, the “hERG current change (%, negative = inhibition) at 1uM” value is given as -75.6%. Under `COC(=O)Nc1nc2c(C)cccc2s1` stands -4.56%. On to `CC(C)C[C@@H](CSc1ccc(Br)cc1)N1CCN(CCc2ccccc2)CCC1=O`, for which the “hERG current change (%, negative = inhibition) at 1uM” value is reported as -28.9%. The figure for `COc1cccc(OCc2cc(C(=O)NCc3cnc4ccccn34)no2)c1` is 3.98%; for `O=C(c1cc2c(ccc3ccccc32)o1)N1CCCCC1` it is 14.4%; for `O=C(COc1ccccc1)N(Cc1ccco1)c1ccc(O)cc1` it is 8.59%.

On to `Cc1csc(N2CCCC2c2nc3cc(Cl)c(N4CCCCC4)cc3n2CCOCCO)n1` (stereo not shown), for which the “hERG current change (%, negative = inhibition) at 1uM” value amounted to -2.57%. In the case of `Cc1ccc(C)c(Nc2ncnc(N)c2[N+](=O)[O-])c1`, the “hERG current change (%, negative = inhibition) at 1uM” value is given as 9.83%. For the molecule `CCOC(=O)C1(Cc2ccc(Cl)cc2)CCN(C(C)CCn2cccn2)CC1` (stereo not shown), the “hERG current change (%, negative = inhibition) at 1uM” value is on record as -87.1%. For the molecule `Cc1ccc2sc(NNC(=O)C3COc4ccccc4O3)nc2c1C` (stereo not shown), the “hERG current change (%, negative = inhibition) at 1uM” value is 9.9%. Take `O=C(OCc1cc(=O)n2c(n1)sc1ccccc12)c1ccc(O)cc1`: the “hERG current change (%, negative = inhibition) at 1uM” value stood at 17.3%. The figure for `COc1ccccc1N1CCN(c2ccnc3cc(Cl)ccc23)CC1` is 7.78%. Consider `C#CCOCCOCCOCCNc1nc(N2CCOCC2)nc(N2CCN(C(=O)Cn3cc(CCC[NH+]=C(N)N)nn3)CC2)n1.[Cl-]`, for which the “hERG current change (%, negative = inhibition) at 1uM” value is given as 17.5%. `Cc1[nH]c(=O)[nH]c(=O)c1S(=O)(=O)Nc1cccc([N+](=O)[O-])c1C`: the “hERG current change (%, negative = inhibition) at 1uM” value worked out at 11.5%.

On to `O=C(NC1CC2CCCC(C1)N2Cc1cccs1)c1ccc([N+](=O)[O-])cc1` (stereo not shown), for which the “hERG current change (%, negative = inhibition) at 1uM” value was -78.6%. With `Cc1ccc(NC(=O)C(C)Sc2nnc(-c3cccnc3)n2-c2ccccc2)cc1` (stereo not shown), the “hERG current change (%, negative = inhibition) at 1uM” value was -86.2%. With `COC(=O)c1ccc(CSc2nncn2C)cc1`, the “hERG current change (%, negative = inhibition) at 1uM” value is listed as -4.1%.
